# Shown are actives, neighbours in structure and some others; about 18% of the full set was active somewhere.
# TDP1 cell CPT: DT40-hTDP1 cell growth loss with CPT; 420,000 compounds, 12% hits; chicken DT40 Tdp1-/-;hTDP1 cells + 20 nM CPT, ATP luminescence, 48 h; Potency, µM (series often up to 46.2 µM), for the others: top-dose activity change, negative = growth inhibition, most hits filed as inhibitors; also: potency is read from the fitted curve at half-maximal effect; nearly all actives have a fitted effect of over 55% in size
#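 Cell growth measured by CellTiter-Glo luminescence after a minimum 48 h, 37 C compound exposure with 20 nM CPT in Tdp1-knockout DT40 cells stably expressing hTDP1, seeded 400/well; qHTS titration format.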
# IL1B secr inh: blocks inflammasome-driven IL-1 beta release. THP-1 LPS/ATP IL-1B secretion, AlphaLISA, 16 h; hits give low values. activity change, % at 57.5 µM. 360,000 compounds, 4.7% hits; in the data active = activity change below about -50%; inconclusive = mostly about -30% to -49%
#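 Secreted IL-1B measured by AlphaLISA bead assay after 16 h compound exposure of THP-1 cells; compounds (final up to 57.5 uM) added 1 h before LPS (250 ng/mL) and ATP (1.25 mM) stimulation; lower signal means less secretion.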
# RORgamma inh: inhibitors of mouse ROR gamma transcriptional activity; Potency, µM (doses to about 53.6 µM), inactives show at the highest dose activity change, negative = inhibition, most hits filed as inhibitors; Drosophila S2 Gal4-RORgamma UAS-luciferase reporter, 20 h; 310,000 compounds, 5.4% hits; P51450; also: potency is read from the fitted curve at half-maximal effect; nearly all actives have a fitted effect of over 60% in size
# Target sequence (P51450 whole entry, looked up, the tested form may be a part): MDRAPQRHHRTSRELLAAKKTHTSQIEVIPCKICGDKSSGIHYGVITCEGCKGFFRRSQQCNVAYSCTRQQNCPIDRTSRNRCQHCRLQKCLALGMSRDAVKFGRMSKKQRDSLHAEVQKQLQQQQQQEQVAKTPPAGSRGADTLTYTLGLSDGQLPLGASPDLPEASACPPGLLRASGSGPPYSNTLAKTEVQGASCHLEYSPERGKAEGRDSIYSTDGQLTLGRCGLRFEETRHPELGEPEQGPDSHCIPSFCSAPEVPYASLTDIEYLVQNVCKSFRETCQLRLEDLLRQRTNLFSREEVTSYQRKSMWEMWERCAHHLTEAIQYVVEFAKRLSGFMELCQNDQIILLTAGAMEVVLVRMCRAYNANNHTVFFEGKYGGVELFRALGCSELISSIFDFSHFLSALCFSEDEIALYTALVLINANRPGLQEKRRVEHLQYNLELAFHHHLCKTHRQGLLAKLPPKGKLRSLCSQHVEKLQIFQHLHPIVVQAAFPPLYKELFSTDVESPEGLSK
#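 Schneider cells (Drosophila), stable Gal4 DBD–ROR gamma + UAS-luc; 1 hr cmpd preincubation; Cu2+ induction 700 uM final; 20 hr ambient; luminescence.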
# LDHA block: blocks human lactate dehydrogenase A; purified LDHA, NADH/diaphorase-resazurin fluorescence; hits give low values; activity change, % (values are at about 110 or 230 µM); 480,000 compounds, 0.15% hits; AID 1347041; in the data active = activity change below about -30%; inconclusive = mostly about -25% to -30%;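 also: plate controls were DMSO wells for no effect and wells without enzyme for full effect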
#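 LDH5 2 nM; NADH 0.06 mM, pyruvate 0.2 mM; 200 mM Tris pH 7.4, EDTA, Tween-20; 5 min RT. Detection: diaphorase 0.133 mg/mL + resazurin 37 µM, fluorescence ex540/em590 at 0 and 20 min; normalized to enzyme-free and DMSO wells.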
# Gal4-VP16 FLuc: inhibits Gal4-VP16 luciferase reporter, ROR gamma counter-screen. Potency, µM (doses to about 53.6 µM), without a hit: at the highest dose activity, negative = inhibition, usual class: inhibitors. Drosophila S2 Gal4-VP16 UAS-luciferase, luminescence, 20 h. 310,000 compounds, 3.5% hits;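 also: Gal4-VP16 expression switched on by copper sulfate through the metallothionein promoter; potency is read from the fitted curve at half-maximal effect; nearly all actives have a fitted effect of over 50% in size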
# TDP1 cell noCPT: qHTS for Inhibitors of human tyrosyl-DNA phosphodiesterase 1 (TDP1): qHTS in cells in absence of CPT; DT40 Tdp1-/- hTDP1 cells, no CPT, ATP luminescence, 48 h; Potency, µM (highest dose often 46.2 µM), for the others: at the top dose activity change, negative = growth inhibition, actives largely listed as inhibitors; 420,000 compounds, 15% hits; also: potency is read from the fitted curve at half-maximal effect; nearly all actives have a fitted effect of over 55% in size
#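 DT40 Tdp1-/-;hTDP1 cells, no CPT (DMSO vehicle only), 400 cells/well; compounds pin-transferred; ≥48 hr, 37 °C; CellTiter-Glo 30 min RT dark, luminescence read.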
# Numbers without * were called inactive; ? = inconclusive; / = no result given; [ ] = dose if it differs, or a comment. Unless noted, calls follow the shape of the dose curve; as a rule, active = well fitted curve in the direction sought with a large enough effect; inconclusive = small, poorly fitted or top-dose-only effect, or another doubt; inactive = no such curve, though single readings can be large; an effect the other way counts as inactive or inconclusive. Unless noted, % is scaled to controls: 0 for no effect and ±100 for the full control effect.
SMILES,TDP1 cell CPT,IL1B secr inh,RORgamma inh,LDHA block,Gal4-VP16 FLuc,TDP1 cell noCPT
COc1ccc(Cc2nn3c(-c4ccccc4OC)nnc3s2)cc1,-24%,-3,-16%,-3,1%,?
CCN(c1ccccc1)S(=O)(=O)c1ccc(OC)c(NC(=O)CNC)c1,5%,0,-8%,-21,-3%,-27%
Cc1ccc(NC2=C(Cl)C(=O)OC2OC(=O)c2ccco2)c(C)c1 (stereo unspecified),?,0,/,-6,/,-45%
Oc1c(C(c2ccccn2)N2CCCCC2)cc(Cl)c2cccnc12 (stereo unspecified),18µM*,79,2.8µM*,3,?,10µM*
CN(C)c1ccc(NC(=O)c2cc3c(=O)n4ccccc4nc3n2C)cc1,?,?,/,9,/,15µM*
CCCCN1C(=O)/C(=C/C=C2\SCCN2C)SC1=S,?,-50*,?,8,7%,-71%
COc1ccc(C(=O)COC(=O)C2(c3ccccc3)CCCC2)cc1F,/,/,/,4,/,/
CN(CCC#N)c1ccc(/C=C(\C#N)c2ccccn2)cc1,?,-64*,10µM*,0,10µM*,?
COc1ccc(-c2nnc(N3CCCCC3)c3ccccc23)cc1,23µM*,-66*,-1%,-4,-9%,18µM*
Fc1ccc(CNCCCn2ccnc2)cc1,/,/,/,2,/,/
COc1cc([N+](=O)[O-])cc(/C=N/NC(=O)Cn2nccc2C)c1O,?,0,3.5µM*,2,?,?
Cc1ccc(CC(=O)Nc2ncc([N+](=O)[O-])s2)cc1,?,49,38%,-2,-15%,?
Cc1cccc(NC(=O)c2cc(-c3ccco3)nc3ccccc23)n1,21µM*,5,-5%,0,5%,18µM*
CCc1cc2c(C)ccc(C)c2nc1SCC(=O)Nc1c(C)[nH]c(=O)[nH]c1=O,21µM*,-5,6%,-5,?,?
O=C(CSc1ccc(Cl)cc1)N1N=CCC1c1ccccc1 (stereo unspecified),?,-63*,33%,-10,-6%,?
O=C(COC(=O)CNS(=O)(=O)c1ccccc1)Nc1ccc(Cl)cn1,-1%,19,-21%,-4,3%,-1%
Cn1cc(-c2cc3n(n2)CCCN3C(=O)CCC(=O)NC2CCCC2)c2ccccc21,/,/,/,2,/,/
Oc1ccccc1-c1nc2cnccn2c1Nc1ccc(Cl)cc1,?,/,/,1,/,?
N#Cc1c(-c2ccccc2)cc(-c2ccc(Cl)cc2)c(C#N)c1N,/,/,/,0,/,/
NS(=O)(=O)c1ccc(NC(=S)Nc2nn(Cc3ccc(Cl)cc3Cl)cc2Cl)cc1,?,-18,6.3µM*,-5,6.3µM*,?
O=C(N/N=C/c1ccc([N+](=O)[O-])o1)c1ccncc1,9.2µM*,7,?,5,?,9.2µM*
Cc1cc2nc(-c3ccccc3)c(CC3CCCCC3)n2c(C)c1Br,23µM*,33,/,-1,/,15µM*
c1cc(-c2ccncc2)ccn1,10µM*,29,0%,-8,2%,16µM*
O=C(COc1ccc(Cl)cc1Cl)NNC(=S)NCc1ccco1,?,21,3.2µM*,-3,?,-16%
COc1ccc(-n2c(-c3ccco3)nc3c(cnn3-c3ccccc3Cl)c2=O)cc1,?,/,/,2,/,?
SMILES,TDP1 cell CPT,IL1B secr inh,RORgamma inh,LDHA block,Gal4-VP16 FLuc,TDP1 cell noCPT
Cc1ccc(/C=N/NC(=O)CCCOc2ccc(Cl)cc2Cl)cc1,8.2µM*,-77*,-22%,-8,?,10µM*
O=C(Nc1nc2ccccc2[nH]1)c1cccc(Br)c1,?,9,2.2µM*,-2,5µM*,?
COc1ccc(OCc2nc3c4c(ncn3n2)-c2ccccc2CC42CCCC2)cc1,?,6,-3%,-11,-8%,?
N#CCN(C(=O)c1ccc2c(c1)OCCCO2)C1CC1,/,/,/,1,/,/
CCCCN(CC)S(=O)(=O)c1ccc(C(=O)N(CCCN(C)C)c2nc3cc(C)cc(C)c3s2)cc1,?,-178*,11µM*,1,?,23µM*
Cc1ccc(/C=C/C(=O)c2ccccc(=O)c2O)cc1C,23µM*,-81*,2.8µM*,-2,3.5µM*,13µM*
Cc1nn(C)c2ncc(NC(=O)CCc3ncc(-c4ccccc4)o3)cc12,/,/,/,-3,/,/
COCC(O)CNC(=O)c1cc(-c2ccc(OC)cc2)nc2ccccc12 (stereo unspecified),/,/,/,2,/,/
CCOC(=O)C1(Cc2ccccc2C)CCCN(C(=O)CCn2nccc2C)C1 (stereo unspecified),?,38,-7%,-4,0%,13µM*
COC(=O)C1=CN(c2ccc(N3CCOCC3)cc2)C(N)=C(C#N)C1c1ccccc1 (stereo unspecified),?,-3,/,5,/,18µM*
Cc1cccc(OC(C)C(=O)Nc2nc(-c3cccnc3)cs2)c1 (stereo unspecified),?,20,/,-10,/,?
Cc1cc(C(F)(F)F)nc(SCC(=O)O)n1,/,/,/,-10,/,/
N#CCSc1nnc(-c2c[nH]c3ccccc23)n1C1CC1,/,/,/,2,/,/
Cc1ccc(Oc2nc3ccccn3c(=O)c2/C=C(\C#N)c2nc3ccccc3s2)c(C)c1,12µM*,/,/,-1,/,4.1µM*
C/C(=N/NC(=O)c1ccc(Br)s1)c1ccncc1,-21%,-1,9%,-12,24%,5%
O=C(NCc1ccc(N2CCCC2=O)cc1)Nc1cccc(Cl)c1,-26%,-61*,6%,-11,-13%,?
COC(=O)CSC1=NS(=O)(=O)c2ccccc21,1.5µM*,?,-24%[0.365 µM],-8,/,2.3µM*
COCCCNC(=S)N/N=C/c1ccc2c(c1)OCO2,5%,-23,5.6µM*,0,?,-14%
Cc1ccc(NC(=O)c2ccc(N(Cc3ccccc3)S(C)(=O)=O)cc2)cc1,?,/,/,-1,/,12µM*
O=C(CN1CCCCC1)N1CCN(C(=O)CN2CCCCC2)CC1,/,/,-17%,/,-5%,/
Cc1ccc2nc(C)c(C(=O)N3CCN(Cc4ccccc4C)CC3)cc2c1,/,/,/,-11,/,/
Brc1ccc(OCc2nc(-c3ccccn3)n[nH]2)cc1,?,-13,14µM*,-6,?,15µM*
COc1ccc([C@H]2[C@H](C(=O)C(C)(C)C)N3N=Cc4ccccc4C3[C@]23N=C(c2ccccc2)OC3=O)cc1OC (stereo partly specified),-24%,6,27%,6,-10%,?

# Screening data from PubChem.
